This passage reports Potency and outcome results from PubChem BioAssay (Tox21).

Assay [1] deals with Retinoic acid receptor RXR-alpha (Homo sapiens) (UniProt P19793). In words: qHTS assay to identify small molecule agonists of the RXR signaling pathway (AID 1159527; calls by dose curve; further: nearly all actives have a fitted effect of over 35% in size). In short, it runs like this: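 Cells plated at 2,000/well, rested 5 hr at 37 C, pin-dosed with DMSO compound solutions, incubated 16 hr, then loaded with B/G FRET substrate for 2 hr at RT before dual-emission fluorescence reading.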
Retinoic acid receptor RXR-alpha (Homo sapiens), sequence (P19793 whole entry, looked up): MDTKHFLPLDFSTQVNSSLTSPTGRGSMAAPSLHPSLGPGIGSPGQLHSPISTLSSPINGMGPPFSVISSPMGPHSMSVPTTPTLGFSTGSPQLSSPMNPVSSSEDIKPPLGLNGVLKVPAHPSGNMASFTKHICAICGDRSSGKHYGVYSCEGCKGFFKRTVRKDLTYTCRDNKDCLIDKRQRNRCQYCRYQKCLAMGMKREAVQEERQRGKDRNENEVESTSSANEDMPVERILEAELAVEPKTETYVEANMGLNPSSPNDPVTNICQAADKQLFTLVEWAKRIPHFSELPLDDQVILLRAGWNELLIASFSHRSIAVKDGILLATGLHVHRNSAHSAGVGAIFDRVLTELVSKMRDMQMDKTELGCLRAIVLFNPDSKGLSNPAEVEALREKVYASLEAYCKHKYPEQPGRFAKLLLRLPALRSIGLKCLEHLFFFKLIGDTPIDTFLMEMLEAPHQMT

Assay [2] can be described thus: qHTS assay to identify small molecule agonists of the RXR signaling pathway - cell viability counter screen (AID 1159529).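 Further: HEK 293T cells carrying an RXR-alpha UAS beta-lactamase reporter; series mostly up to about 77 µM; nearly all actives have a fitted effect of over 50% in size.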 The essentials: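 Steps: seed RXR-alpha-UAS-bla HEK 293T cells in assay medium containing 2% charcoal-stripped FBS; incubate 5 hr; add compounds in DMSO; incubate 16 hr at 37 C; after the bla read, add CellTiter-Glo and read luminescence at 30 min.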
In general terms: In qHTS, concentration-response curves come from the screen itself.

A short description of assay [3]: qHTS assay to identify small molecule antagonists of the estrogen related receptor (ERR) signaling pathway from Tox21 library - cell viability counter screen (AID 1224834). Further: nearly all actives have a fitted effect of over 30% in size. Further: potency means the concentration at half of the fitted maximal effect. The essentials: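 In this quantitative HTS format, ERR cells receive compounds in DMSO and are incubated for 17.5 h at 37 C. Live-cell protease activity is then detected with CellTiter-Fluor.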

Assay [4] concerns the target Luciferin 4-monooxygenase (Photinus pyralis) (UniProt P08659). The experiment in a line: qHTS assay to identify small molecule inhibitors of firefly luciferase (AID 1224835). Further: nearly all actives have a fitted effect of over 25% in size. Further: potency means the concentration at half of the fitted maximal effect. The essentials:
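Biochemical qHTS: compounds run as interplate titrations against purified firefly enzyme, with D-luciferin and ATP each at its KM concentration. Light output recorded by CCD imaging.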

Assay [5] is described as follows: qHTS assay to identify small molecule agonists of the constitutive androstane receptor (CAR) signaling pathway - cell viability counter screen (AID 1224836). Further: nearly all actives have a fitted effect of over 45% in size. Further: potency means the concentration at half of the fitted maximal effect. The essentials:
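Cells were seeded and incubated 4 hrs. Compounds were added across 15 concentrations together with PK11195 at 0.75 uM final. Plates were incubated 23 hrs at 37 C. CellTiter-Fluor was added and fluorescence measured.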

Assay [6] is described as follows: qHTS assay to identify small molecule antagonists of the constitutive androstane receptor (CAR) signaling pathway - cell viability counter screen (AID 1224837). Further: nearly all actives have a fitted effect of over 45% in size. Further: potency means the concentration at half of the fitted maximal effect. The essentials:
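In quantitative HTS format, compounds at 15 concentrations were applied to HepG2 cells double-transfected with hCAR and CYP2B6-2.2kb under 50 nM CITCO stimulation; live-cell protease activity was read after 23 hr via CellTiter-Fluor.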

The target of assay [7] is Nuclear receptor subfamily 1 group I member 3 (Homo sapiens) (UniProt Q14994). The experiment in a line: qHTS assay to identify small molecule antagonists of the constitutive androstane receptor (CAR) signaling pathway (AID 1224838). Further: nearly all actives have a fitted effect of over 40% in size. In short, it runs like this:
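CITCO-stimulated (50 nM final) HepG2 cells stably transfected with hCAR and CYP2B6-2.2kb luciferase were exposed to compounds at 15 concentrations for 24 h at 37 C/5% CO2. A luciferase reagent was added and luminescence recorded after 30 min.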

Assay [8] shares this target. The experiment in a line: qHTS assay to identify small molecule agonists of the constitutive androstane receptor (CAR) signaling pathway (AID 1224839).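 Further: HepG2 cells stably carrying human CAR and a CYP2B6 luciferase reporter; series mostly up to about 92 µM; nearly all actives have a fitted effect of over 15% in size.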 In short, it runs like this:
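Cells were plated and incubated 4 hrs, then dosed with compounds at 15 concentrations. PK11195 was added to 0.75 uM final. After 24 hrs at 37 C, luciferase luminescence was measured.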

Assay [9] in a line: qHTS assay to identify small molecule antagonists of the estrogen related receptor signaling pathway with the pleiotropic PPARgamma coactivator (PGC) from Tox21 10K library - cell viability counter screen (AID 1224840; active means well fitted cell-killing curve with a large enough effect in the repeat runs, not every such curve was filed as active; further: nearly all actives have a fitted effect of over 40% in size). In short, it runs like this: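 Viability counter screen, PGC/ERR cells: 17.5 h compound exposure at 37 C, CellTiter-Fluor fluorescence endpoint.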
Assay [10] in a line: qHTS assay to identify small molecule antagonists of the estrogen related receptor signaling pathway with the pleiotropic PPARgamma coactivator (PGC) from Tox21 10K library (AID 1224841; call rule not given here; further: series mostly up to about 92 µM; actives are mostly falling curves and most rising ones were filed inactive; nearly all actives have a fitted effect of over 50% in size). In short, it runs like this:
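In the PGC/ERR line, DMSO solutions of test chemicals are pin-delivered to 2,000 cells/well six hours after dispensing. Following eighteen hours' incubation, One-Glo reagent is added and luminescence recorded.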

Assay [11] can be described thus: qHTS assay to identify small molecule agonists of the estrogen related receptor signaling pathway with the pleiotropic PPARgamma coactivator (PGC) from Tox21 10K library (AID 1224842). Further: nearly all actives have a fitted effect of over 15% in size. The essentials:
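PGC/ERR reporter cell line, 2,000 cells per well, incubated 6 h at 37 C before 23 nL compound in DMSO was added. After 18 h at 37 C, One-Glo luminescence read following 30 min at room temperature.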

Assay [12] in a line: qHTS assay to identify small molecule agonists of the retinoic acid receptor (RAR) signaling pathway (AID 1159553). Further: potency means the concentration at half of the fitted maximal effect. In short, it runs like this:
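Compounds dissolved in DMSO were pinned onto C3RL4 cells seeded the previous day, and plates were held 6 hr at 37 C. RARE-driven luciferase output was then read by luminescence.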

A short description of assay [13]: qHTS assay to identify small molecule antagonists of the estrogen related receptor (ERR) signaling pathway - cell viability counter screen (AID 1224818). Further: series mostly up to about 46 µM. In short, it runs like this: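 Cytotoxicity check run alongside the ERR antagonist screen: cells exposed to test compounds 17.5 h at 37 C, viability taken as CellTiter-Fluor fluorescence intensity.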
Assay [14] in a line: qHTS assay to identify small molecule antagonists of the estrogen related receptor signaling pathway with the pleiotropic PPARgamma coactivator (PGC) cell viability counter screen (AID 1224822; further: series mostly up to about 46 µM). The essentials: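 Viable cell signal (CellTiter-Fluor, 30 min, 37 C/5% CO2) was measured in PGC/ERR cells after a 17.5 h compound incubation.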
Assay [15] is described as follows: qHTS assay to identify small molecule antagonists of the retinoic acid receptor (RAR) signaling pathway (AID 1159552; further: nearly all actives have a fitted effect of over 50% in size). In short, it runs like this: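 Retinol at 1 uM final stimulated RARE-luciferase expression in C3RL4 cells exposed to test compounds for 6 hr at 37 C. Reduced luminescence, read 30 min after detection reagent, indicated pathway antagonism.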
Assay [16] in a line: qHTS assay to identify small molecule antagonists of the retinoid acid receptor (RAR) signaling pathway - cell viability counter screen (AID 1159551). Further: nearly all actives have a fitted effect of over 35% in size. The essentials:
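Viability of C3RL4 cells is quantified from ATP by luminescence after 6 h treatment at 37 C with compounds and 1 uM retinol.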

Results filed as inconclusive are left out. Unmarked numbers belong to inactive results. The source made the active and inactive calls. Unless noted, the call rests on the fitted dose curve; in most records, active means well fitted curve in the direction sought with a large enough effect in the repeat runs; inconclusive means weak or mixed curves; inactive means no such curve, though single readings can be large; an effect the other way counts as inactive or inconclusive.

Luciferin 4-monooxygenase (Photinus pyralis), sequence (P08659 whole entry, looked up): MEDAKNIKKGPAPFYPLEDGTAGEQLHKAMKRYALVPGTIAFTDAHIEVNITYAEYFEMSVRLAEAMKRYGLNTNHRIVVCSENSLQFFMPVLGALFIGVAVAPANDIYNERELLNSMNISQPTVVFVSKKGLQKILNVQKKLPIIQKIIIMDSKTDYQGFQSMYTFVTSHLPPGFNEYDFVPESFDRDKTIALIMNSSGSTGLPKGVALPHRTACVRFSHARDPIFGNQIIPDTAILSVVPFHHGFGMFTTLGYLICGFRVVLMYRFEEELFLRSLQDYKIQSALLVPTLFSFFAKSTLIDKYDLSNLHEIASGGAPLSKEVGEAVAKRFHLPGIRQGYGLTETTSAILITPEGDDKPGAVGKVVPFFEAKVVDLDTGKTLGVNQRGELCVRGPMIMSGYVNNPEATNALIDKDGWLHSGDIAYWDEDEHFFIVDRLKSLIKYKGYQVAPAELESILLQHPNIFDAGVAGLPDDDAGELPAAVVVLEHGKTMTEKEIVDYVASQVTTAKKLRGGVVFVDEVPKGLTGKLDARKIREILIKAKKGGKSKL
Nuclear receptor subfamily 1 group I member 3 (Homo sapiens), sequence (Q14994 whole entry, looked up): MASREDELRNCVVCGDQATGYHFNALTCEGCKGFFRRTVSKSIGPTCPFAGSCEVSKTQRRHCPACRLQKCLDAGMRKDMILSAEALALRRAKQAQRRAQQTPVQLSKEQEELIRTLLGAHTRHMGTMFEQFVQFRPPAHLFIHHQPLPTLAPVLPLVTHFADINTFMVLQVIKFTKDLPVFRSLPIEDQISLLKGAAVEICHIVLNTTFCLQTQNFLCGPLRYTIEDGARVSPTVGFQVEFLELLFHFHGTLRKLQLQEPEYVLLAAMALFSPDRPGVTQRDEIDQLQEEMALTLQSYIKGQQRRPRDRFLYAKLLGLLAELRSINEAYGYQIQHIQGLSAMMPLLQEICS

On to `CCn1ccc(NS(=O)(=O)c2ccc(N)cc2)nc1=O`, for which the Potency entry in assay [1], in [3], in assay [4], in assay [5], in assay [6] and in assay [8] was “inactive” each time. The Potency result in [10] is “inactive”. In addition, the call in assay [2], in assay [7], in assay [9] and in [11] was inactive.
As to `FC(F)(F)c1ccccc1-n1ccnc1`, the Potency entry in assay [1], in assay [12], in [3], in [4], in assay [5] and in assay [6] was “inactive” each time. In assay [8], the Potency result was “inactive”. Besides, the result in [2], in [13], in assay [14], in assay [7] and in assay [9] was inactive.
As for `C#CC(C)N(C)C(=O)Nc1ccc(Cl)cc1` (centres undefined), the Potency entry in [1], in assay [5], in assay [6] and in assay [10] was “inactive” each time. Further, the call in [2], in assay [15], in assay [7], in assay [9] and in [11] was inactive. The results for the Potency in assay [12] and in assay [4] were 38.5 µM (active) and 63.2 µM (active), respectively.
Turning to `Nc1ccc([N+](=O)[O-])c(N)c1`, the Potency entry in assay [1], in assay [12], in assay [8] and in [10] was “inactive” throughout. Besides, the compound was classed as inactive in assay [2], in [15], in assay [7] and in assay [11]. Also, the Potency is 47.3 µM (active) in assay [3], 53.1 µM (active) in assay [5] and 47.3 µM (active) in assay [6].
As for `Cc1c(I)c(=O)n(-c2ccccc2)n1C`, the Potency result in assay [1], in assay [3], in assay [5], in assay [6], in [8] and in assay [10] was “inactive” each time. Further, the compound was classed as inactive in assay [2], in assay [7], in assay [9] and in [11].
Turning to `CCCC/C=C/C=C\C=O`, the Potency entry in assay [1], in assay [12], in assay [3], in assay [4], in assay [5] and in assay [6] was “inactive” in each case. In assay [8], the Potency result was “inactive”. Also, the result in assay [2], in assay [7] and in [9] was inactive.
As to `CC(=O)NCc1c(I)c(NC(C)=O)c(I)c(C(=O)O)c1I`, the Potency result in assay [1], in assay [3], in assay [4], in assay [6], in assay [8] and in assay [10] was “inactive” throughout. For the same compound, the compound was classed as inactive in assay [2], in [7], in [9] and in assay [11].
Take `OC[C@H](Cc1cccc(O)c1)[C@H](CO)Cc1cccc(O)c1`: the Potency result in [1], in assay [3], in assay [5], in [6], in assay [8] and in assay [10] was “inactive” throughout. The result in [2], in assay [15], in assay [7], in [9] and in [11] was inactive.
`CCOCCOC(=O)/C=C/c1ccc(OC)cc1`: the result in assay [2], in assay [16], in [15], in [7] and in [9] was inactive. The Potency in assay [12] is 33.5 µM (active). Also, the Potency result in assay [3], in assay [5] and in assay [6] was “inactive” in each case.
Consider `CCCCOCCOC(=O)COc1nc(Cl)c(Cl)cc1Cl`, for which the Potency result in assay [1], in assay [3], in [4], in [5], in assay [6] and in [10] was “inactive” in each case. Further, the compound was called inactive in [2], in assay [15], in [9] and in assay [11].
As to `CC(CO)c1ccccc1` (centres undefined), the Potency entry in assay [1], in assay [3], in assay [5], in assay [6] and in [8] was “inactive” each time. For the same compound, the compound was classed as inactive in [2], in [7] and in assay [9].
Regarding `Cc1ccc2c(c1)OCC(=O)CO2`, the Potency entry in [1], in [3], in assay [4], in assay [5], in assay [6] and in assay [8] was “inactive” each time. The Potency entry in assay [10] was “inactive”. The compound was called inactive in assay [2], in assay [15], in [7] and in assay [9].
